From PubChem BioAssay AID1159506 (National Center for Advancing Translational Sciences (NCATS), 2015)
Whole data set: some 59,000 sequences, median the read-out near -0.00055, cut for the lowest 2% near -2. The sample as a whole holds a higher share of the lowest values than the screen did.

assay: Identification of proteins required for the processing of the EWS-FLI1 nascent transcript; conditions: TC32 Ewing sarcoma NR0B1-luc vs CMV-luc (EWS-FLI1 target promoter against control promoter), 48 h; screened at 20 nM (by protocol);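 also: robust z of luciferase light less the median z of siRNAs with the same seed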
How it was run: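 Parallel TC32-NR0B1-luc and TC32-CMV-luc reverse transfections with 20 nM siRNA in RPMI-1640/10% FBS, luciferase measured 48 h later. Seed-adjusted z-scores from normalized, z-score-MAD transformed data; AllStars negative and siGL4 controls on each plate.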

Q: Which seed-corrected z-score does the source give for UUUGCUGGUAUUCUUCACC against ACYP2 here?
A: The seed-corrected z-score was 0.0336.

Q: With UUAGUAUUUGGUAUUCAGA against FCGR1A as the sequence, how does the seed-corrected z-score read?
A: Its seed-corrected z-score is -0.211.

Q: For AGUCAUUUAAACUUGAUCC against TMSB4X, which seed-corrected z-score is on record?
A: Its seed-corrected z-score is 0.898.

Q: With AAUUUAUUCCAAACUUGUC against ME3 as the sequence, how does the seed-corrected z-score read?
A: The seed-corrected z-score was -2.03.

Q: With AUCUUUGUUGCGGAGACUG against OR2T34 as the sequence, how does the seed-corrected z-score read?
A: Its seed-corrected z-score is -0.514.

Q: With UAUCUUGUGGUGGUAGAGC against METTL23 as the sequence, how does the seed-corrected z-score read?
A: The seed-corrected z-score was 0.782.

Q: For UAAUGGGCACGAAUGACGG against ST8SIA3, which seed-corrected z-score is on record?
A: Its seed-corrected z-score is 0.274.

Q: Which seed-corrected z-score does the source give for UUCCGUAAGACUGACACUC against REG4 here?
A: Its seed-corrected z-score is -15.5.

Q: For GGAUUUGCAGCGCAAAGCC against LYPD1, which seed-corrected z-score is on record?
A: Its seed-corrected z-score is -0.365.

Q: With UCUGGUUCCUCUUUAAGUG against RPL27A as the sequence, how does the seed-corrected z-score read?
A: The seed-corrected z-score was -3.53.

Q: With UGGAGGUUAUGAUCAUUCC against OR51B6 as the sequence, how does the seed-corrected z-score read?
A: Its seed-corrected z-score is -2.91.

Q: For AUAUGCUUCACAGUUCUAG against MMP1, which seed-corrected z-score is on record?
A: The seed-corrected z-score was -2.83.

Q: With UUCCUCAUGAUUGUCCUCA against GABARAPL1 as the sequence, how does the seed-corrected z-score read?
A: Its seed-corrected z-score is -0.0836.

Q: Which seed-corrected z-score does the source give for UGACGUGAUAGCUUGAACC against EXPH5 here?
A: Its seed-corrected z-score is 0.908.

Q: With UUUGGGAUUUCCAUUGUCU against LRP2BP as the sequence, how does the seed-corrected z-score read?
A: The seed-corrected z-score was 0.259.

Q: Which seed-corrected z-score does the source give for UAUAUAUCGCCCAUCUCUC against OARD1 here?
A: Its seed-corrected z-score is -0.737.

Q: Which seed-corrected z-score does the source give for UAGCAUGAAACUUUUGUUG against STK35 here?
A: Its seed-corrected z-score is 0.199.

Q: Which seed-corrected z-score does the source give for AAAAGGAUUGCUGAAAUGG against LOC650293 here?
A: Its seed-corrected z-score is 0.542.

Q: With UACUAACUUUUCGAUGUCC against MX2 as the sequence, how does the seed-corrected z-score read?
A: The seed-corrected z-score was 0.257.

Q: For GAUGGAGGUGCCAUGGUUG against ZSWIM3, which seed-corrected z-score is on record?
A: Its seed-corrected z-score is -0.304.

Q: With AUGGUGACAAUUGAACUCC against IGF1R as the sequence, how does the seed-corrected z-score read?
A: Its seed-corrected z-score is -1.36.

Q: Which seed-corrected z-score does the source give for AGAUCUACUACAGCCGUUC against RARS2 here?
A: Its seed-corrected z-score is 0.391.

Q: Which seed-corrected z-score does the source give for UUUCUGGUGACCCUUUUUC against TSG101 here?
A: The seed-corrected z-score was -0.683.

Q: Which seed-corrected z-score does the source give for AGCAUUACAACUAAAAUCC against ZSCAN10 here?
A: Its seed-corrected z-score is -3.27.

Q: With UGAAAUUCCCGUAGAGUUC against CA11 as the sequence, how does the seed-corrected z-score read?
A: The seed-corrected z-score was -0.176.

Q: With AACUUGAUCAAGUAGCUCG against EBLN1 as the sequence, how does the seed-corrected z-score read?
A: The seed-corrected z-score was -0.0938.

Q: For UAGAUGUCUGGAGCCCAUC against LYPD6, which seed-corrected z-score is on record?
A: The seed-corrected z-score was -0.74.

Q: For UUGAGUCUUAGCAAUGUGA against KIAA0895L, which seed-corrected z-score is on record?
A: Its seed-corrected z-score is -0.000345.

Q: For UAGAGUGCUAAGGACAGGG against GFI1B, which seed-corrected z-score is on record?
A: Its seed-corrected z-score is 0.226.

Q: Which seed-corrected z-score does the source give for UAACGAAUAAUCAUCUUCC against ICE1 here?
A: Its seed-corrected z-score is 0.115.

Q: Which seed-corrected z-score does the source give for AAUGUUGUUCUGUUUGUCC against FAM122C here?
A: The seed-corrected z-score was -1.09.

Q: Which seed-corrected z-score does the source give for UCAUCUUCUUCCGUUGCCG against PPP1R1A here?
A: The seed-corrected z-score was 0.273.

Q: With ACAGUAAUCCAUAUGGAGG against GPR139 as the sequence, how does the seed-corrected z-score read?
A: The seed-corrected z-score was 0.177.

Q: Which seed-corrected z-score does the source give for UUUCGGUUUCCACUUUUCC against NIPAL3 here?
A: Its seed-corrected z-score is 0.547.

Q: For UGAACUCCUCUGCAUAUUC against HLA-F, which seed-corrected z-score is on record?
A: Its seed-corrected z-score is 0.183.

Q: Which seed-corrected z-score does the source give for UUUGUUGCAGAAUACAUAG against CTH here?
A: The seed-corrected z-score was -13.9.
